# Data: PubChem BioAssay (NCATS)
# Unmarked numbers belong to inactive results. Records with an inconclusive call do not appear. A call without a number means that no potency is given here. Calls of active or inactive are those of the source. Calls come from the whole dose curve; as a rule, active = well fitted curve in the direction sought with a large enough effect; inconclusive = small, poorly fitted or top-dose-only effect, or another doubt; inactive = no such curve, though single readings can be large; an effect the other way counts as inactive or inconclusive.
# Molecular target: Cytochrome P450 3A4 (Homo sapiens) (UniProt P08684)
# Assay: qHTS Assay for Inhibitors and Substrates of Cytochrome P450 3A4 (AID 884); note: potency is the fitted concentration of half-maximal effect; nearly all actives have a fitted effect of over 50% in size
# Conditions: recombinant CYP3A4, Luciferin-PPXE luminescence; series mostly up to 57.1 µM
# Outline: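 Luminescent readout of luciferin produced by CYP3A4 (20 nM) dealkylation of Luciferin-PPXE, 25 uM (its KM). NADPH-driven reaction ran 60 min at RT after 10 min compound preincubation; data scaled to 57 uM ketoconazole as 100% inhibition.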
# Chain of Cytochrome P450 3A4 (Homo sapiens) (P08684 whole entry, looked up): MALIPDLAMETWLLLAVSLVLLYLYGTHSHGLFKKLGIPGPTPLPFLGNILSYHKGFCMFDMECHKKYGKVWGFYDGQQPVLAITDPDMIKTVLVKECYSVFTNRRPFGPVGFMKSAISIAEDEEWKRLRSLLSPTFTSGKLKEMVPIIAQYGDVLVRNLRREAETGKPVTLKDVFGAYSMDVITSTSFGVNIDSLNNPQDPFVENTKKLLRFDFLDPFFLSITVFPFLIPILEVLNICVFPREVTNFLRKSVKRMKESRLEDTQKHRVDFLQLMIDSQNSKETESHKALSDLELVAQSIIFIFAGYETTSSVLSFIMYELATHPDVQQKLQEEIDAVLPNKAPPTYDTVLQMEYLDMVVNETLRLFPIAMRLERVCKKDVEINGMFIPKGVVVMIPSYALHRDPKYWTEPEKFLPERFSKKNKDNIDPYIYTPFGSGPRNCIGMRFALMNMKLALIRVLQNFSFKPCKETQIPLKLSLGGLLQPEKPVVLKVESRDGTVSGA
row,SMILES,Potency
1,CCC1=C2CC[C@H]3C(=O)N(CC)C(=O)[C@H]3[C@H]2[C@@]2(Cc3ccccc3)C(=NCCOC)OC(=O)N2C1=O,10 µM (active)
2,CCC1=C2CC[C@H]3C(=O)N(c4ccccc4)C(=O)[C@H]3[C@H]2[C@@]2(Cc3ccccc3)C(=NCc3ccccc3)OC(=O)N2C1=O,5.01 µM (active)
3,COC(=O)[C@@H]1C[C@@]2(O)[C@@H](O)[C@@H](O)[C@@H](O)C[C@H]2N1Cc1cc(OC)cc(OC)c1,3.16 µM (active)
4,COC(=O)[C@@H]1C[C@@]2(O)[C@H](O)[C@H](O)[C@H](O)C[C@H]2N1Cc1ccccc1OS(=O)(=O)c1ccc(C)cc1,7.94 µM (active)
5,COC(=O)C/C=C\[C@@H](C)[C@@H](/C=N\OC[C@@H](O)[C@H]1O[C@H]2OC(C)(C)O[C@H]2[C@@H]1O)NS(=O)(=O)c1ccc(C)cc1,3.98 µM (active)
6,CCN1C(=O)[C@@H]2[C@H](C1=O)[C@@H]1C[C@H]3C(=O)N(CC)C(=O)[C@H]3[C@@H]3C1=C(C(=O)N1C(=O)O/C(=N\CC4CC4)[C@]31C)[C@@H]2C,15.8 µM (active)
7,C/C(CCC(=O)OC[C@@H]1O[C@H](C#Cc2ccccc2)C=C[C@@H]1Oc1ccc(C)cc1)=N/O[C@@H](C)CN1CCCCc2nc(C)c(C)cc21,3.16 µM (active)
8,CCC1=C(OC(=O)N(CC)CC)N2C(=O)OC(=NCCc3c[nH]c4ccccc34)[C@]2(Cc2ccccc2)[C@H]2C1=CC[C@H]1C(=O)N(c3ccccc3)C(=O)[C@H]12,6.31 µM (active)
9,FC(F)(F)c1ccc(C2[C@H]3CN(Cc4cccnc4)[C@H](c4ccccc4)C34CC2(c2cccnc2)C4)cc1 (some centres not stated),2 µM (active)
10,C=CC[C@@H]1C=C[C@H](O/N=C(\C)CCN2CCCc3nc(C)c(C)cc32)[C@H](CO)O1,2.51 µM (active)
11,COC(=O)c1cccc(C23CC4(C2)[C@H](CN(Cc2cccnc2)[C@@H]4c2ccccc2)C3c2ccc(C(F)(F)F)cc2)c1 (some centres not stated),2.51 µM (active)
12,CCC1=C(OC(=O)N(CC)CC)N2C(=O)OC(=NCC3CC3)[C@]2(C)[C@H]2C1=CC[C@H]1C(=O)N(c3ccccc3)C(=O)[C@H]12,3.16 µM (active)

# Molecular target: Cytochrome P450 3A4 (Homo sapiens) (UniProt P08684)
# Assay: qHTS Assay for Activators of Cytochrome P450 3A4 (AID 885); note: nearly all actives have a fitted effect of over 65% in size
# Conditions: recombinant CYP3A4, Luciferin-PPXE luminescence, 60 min; series mostly up to 57.1 µM
# Outline: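 Human CYP3A4 dealkylates Luciferin-PPXE to luciferin, which luciferase detection converts to light. Substrate was at its KM (25uM), buffer 200mM KPO4, reaction 60 min at RT.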
SMILES,Potency,"activity change, positive = activation"
FC(F)(F)c1ccc(C2[C@H]3CN(Cc4cccnc4)[C@H](c4ccccc4)C34CC2(c2ccccc2)C4)cc1 (some centres not stated),inactive,
COc1cccc([C@@H]2Oc3ccc(OC)cc3C(=O)[C@H]2O)c1,,-83.3% [at 11.4 µM]
CN1C[C@@H]2C(c3ccc(Cl)nc3)C3(c4cccnc4)CC2(C3)[C@H]1c1ccccc1 (some centres not stated),inactive,
CCC1=C(OC(=O)N(CC)CC)N2C(=O)OC(=NCCc3c[nH]c4ccccc34)[C@]2(C)[C@H]2C1=CC[C@H]1C(=O)N(CC)C(=O)[C@H]12,inactive,
[C-]#[N+]/C(C#N)=C\c1cc(C(C)(C)C)c(O)c(C(C)(C)C)c1,inactive,
CCC1=C(OC(=O)N(CC)CC)N2C(=O)OC(=NCCc3c[nH]c4ccccc34)[C@]2(Cc2ccccc2)[C@H]2C1=CC[C@H]1C(=O)N(CC(=O)OC)C(=O)[C@H]12,inactive,
COC(=O)c1ccc(C(NC(=O)OCc2ccccc2)/C(=C/[C@@H](C)C(=O)Nc2ccc(OC)cc2)c2cccnc2)cc1 (some centres not stated),inactive,
COC(=O)[C@H]1C[C@H]2CC[C@H](O)C[C@H]2N1Cc1c(F)cccc1Cl,inactive,
COC(=O)c1ccc(C(NC(=O)OCc2ccccc2)/C(=C/[C@@H](C)C(=O)N[C@@H](CO)Cc2ccccc2)c2cccnc2)cc1 (some centres not stated),inactive,
CCCNC(=O)OC[C@H]1O[C@@H](CCO/N=C2/[C@H]3O[C@@H]3[C@@H](O)[C@H]3[C@H]2CCn2c(=O)n(-c4ccccc4)c(=O)n23)C=C[C@@H]1Oc1ccc(OC)cc1,,-85.3% [at 11.4 µM]
COCCN=C1OC(=O)N2C(=O)C3=C4C(C[C@H]5C(=O)N(CC(=O)OC)C(=O)[C@H]5[C@H]4[C@@]12Cc1ccccc1)[C@H]1C(=O)N(CC(=O)OC)C(=O)[C@H]1[C@H]3C (some centres not stated),inactive,
COC(=O)c1cccc(C23CC4(C2)[C@H](CN(Cc2cccnc2)[C@@H]4c2ccccc2)C3c2ccccc2)c1 (some centres not stated),inactive,
C/C(CCN1CCCc2nc(C)c(C)cc21)=N\O[C@@H](C)CN1CCCCc2nc(C)c(C)cc21,,-69.7% [at 11.4 µM]
CCC1=C2CC[C@H]3C(=O)N(C)C(=O)[C@H]3[C@H]2[C@@]2(C)C(=NCc3ccccc3)OC(=O)N2C1=O,inactive,
CCC1=C(OC(=O)N(CC)CC)N2C(=O)OC(=NCC3CC3)[C@]2(Cc2ccccc2)[C@H]2C1=CC[C@H]1C(=O)N(CC(=O)OC)C(=O)[C@H]12,inactive,
CCC1=C2CC[C@H]3C(=O)NC(=O)[C@H]3[C@H]2[C@@]2(C)C(=NCCc3c[nH]c4ccccc34)OC(=O)N2C1=O,inactive,
CCCOc1ccc(Br)cc1-c1cc(-c2ccc(Cl)cc2)[nH]c1-c1ccncc1,inactive,
C/C(CCN1CCCCc2nc(C)c(C)cc21)=N\O[C@@H](C)CN1CCCCc2nc(C)c(C)cc21,,-81.7% [at 11.4 µM]
CCC1=C2CC[C@H]3C(=O)N(CC)C(=O)[C@H]3[C@H]2[C@@]2(C)C(=NCCc3c[nH]c4ccccc34)OC(=O)N2C1=O,inactive,
C=CC[C@@H]1C=C[C@H](O/N=C\[C@@H](C)[C@H](OCc2ccccc2)C(C)C)[C@H](CO)O1,,-73.8% [at 11.4 µM]

SMILES,Potency,"activity change, positive = activation"
CCC1=C(OC(=O)N(CC)CC)N2C(=O)OC(=NCCOC)[C@]2(Cc2ccccc2)[C@H]2C1=CC[C@H]1C(=O)NC(=O)[C@H]12,inactive,
c1ccc(C2[C@H]3CN(CC4CCCCC4)[C@H](c4ccccc4)C34CC2(c2cccnc2)C4)cc1 (some centres not stated),inactive,
CNC1=C(Cl)C(=O)c2ccncc2C1=O,inactive,
N#Cc1ccc(C23CC4(C2)[C@H](CN(CC2CCCCC2)[C@@H]4c2ccccc2)C3c2ccccc2)cc1 (some centres not stated),inactive,
CC(=O)OC[C@@H]1O[C@H](C/C=N\O[C@@H](C)c2cc(-c3c(C)cc(C)cc3C)no2)C=C[C@@H]1OC(C)=O,,-77.7% [at 11.4 µM]
C/C(CCN1CCCCc2nc(C)c(C)cc21)=N\OC[C@@H](O)COCc1ccco1,,-64.3% [at 11.4 µM]
CCOC(=O)N/N=C1/C[C@@H](O)[C@@H](O)[C@@H]2[C@@H]3C(=O)N(Cc4ccc5c(c4)OCO5)C(=O)[C@H]3CC[C@@H]12,,-82.5% [at 11.4 µM]
CCC1=C(OC(=O)N(CC)CC)N2C(=O)OC(=NCC(=O)OC)[C@]2(C)[C@H]2C1=CC[C@H]1C(=O)N(CC)C(=O)[C@H]12,inactive,
CCC1=C2CC[C@H]3C(=O)N(CC)C(=O)[C@H]3[C@H]2[C@@]2(Cc3ccccc3)C(=NCCOC)OC(=O)N2C1=O,inactive,
CCC1=C2CC[C@H]3C(=O)N(c4ccccc4)C(=O)[C@H]3[C@H]2[C@@]2(Cc3ccccc3)C(=NCc3ccccc3)OC(=O)N2C1=O,inactive,
COC(=O)[C@@H]1C[C@@]2(O)[C@@H](O)[C@@H](O)[C@@H](O)C[C@H]2N1Cc1cc(OC)cc(OC)c1,inactive,
COC(=O)[C@@H]1C[C@@]2(O)[C@H](O)[C@H](O)[C@H](O)C[C@H]2N1Cc1ccccc1OS(=O)(=O)c1ccc(C)cc1,inactive,
COC(=O)C/C=C\[C@@H](C)[C@@H](/C=N\OC[C@@H](O)[C@H]1O[C@H]2OC(C)(C)O[C@H]2[C@@H]1O)NS(=O)(=O)c1ccc(C)cc1,,-61% [at 11.4 µM]
CCN1C(=O)[C@@H]2[C@H](C1=O)[C@@H]1C[C@H]3C(=O)N(CC)C(=O)[C@H]3[C@@H]3C1=C(C(=O)N1C(=O)O/C(=N\CC4CC4)[C@]31C)[C@@H]2C,inactive,
C/C(CCC(=O)OC[C@@H]1O[C@H](C#Cc2ccccc2)C=C[C@@H]1Oc1ccc(C)cc1)=N/O[C@@H](C)CN1CCCCc2nc(C)c(C)cc21,,-94.6% [at 11.4 µM]
CCC1=C(OC(=O)N(CC)CC)N2C(=O)OC(=NCCc3c[nH]c4ccccc34)[C@]2(Cc2ccccc2)[C@H]2C1=CC[C@H]1C(=O)N(c3ccccc3)C(=O)[C@H]12,inactive,
FC(F)(F)c1ccc(C2[C@H]3CN(Cc4cccnc4)[C@H](c4ccccc4)C34CC2(c2cccnc2)C4)cc1 (some centres not stated),inactive,
C=CC[C@@H]1C=C[C@H](O/N=C(\C)CCN2CCCc3nc(C)c(C)cc32)[C@H](CO)O1,,-70.1% [at 11.4 µM]
COC(=O)c1cccc(C23CC4(C2)[C@H](CN(Cc2cccnc2)[C@@H]4c2ccccc2)C3c2ccc(C(F)(F)F)cc2)c1 (some centres not stated),inactive,
CCC1=C(OC(=O)N(CC)CC)N2C(=O)OC(=NCC3CC3)[C@]2(C)[C@H]2C1=CC[C@H]1C(=O)N(c3ccccc3)C(=O)[C@H]12,inactive,
